Growth data for 38 compounds are collected here from PubChem BioAssay (NCI).

Structures are written as SMILES. This is part of a sample that, as a whole, favours compounds with a hit. Of some 83,000 tested, about 20% had one in any assay.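 Interpretation: 100, growth as untreated; towards 0, rising growth inhibition; 0, no net growth; 0 to -100, cell death. Compounds scoring below 10 were considered active.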 Unmarked numbers belong to inactive results. The source made the active and inactive calls.

In one experiment the test system is HCT-15 colon. In words: NCI-60 one-dose screen, 48 h (100 = growth as untreated, 0 = no growth, -100 = all killed). As to conditions: 10 µM unless noted.
`O=c1[nH]c2ccccc2cc1-c1nc2ccncc2[nH]1`: the growth was 85.9%.
On the same count and under the same terms, next, `C=C1C(=O)O[C@H]2[C@H]1CC/C(COC(=O)NCc1nc3ccccc3[nH]1)=C\CC[C@@]1(C)O[C@@H]21`: 103%.
`Cc1cccc(C)c1NCc1nnc(-c2ccco2)o1`: the growth is 103%.
For `Nc1c(C(=O)Nc2ccccn2)sc2nc3c(cc12)CCCC3`, the growth is 27.4%.
On to `Cc1c(Cl)cccc1NC(=O)c1sc2nc3c(cc2c1N)CCCCC3`, for which the growth is 30.1%.
Regarding `CCSc1nc(Cl)c(C#N)c(-c2ccc(F)cc2)n1`, the growth is 88.1%.
Same read-out and setting: next, `CCc1n(Cc2ccc3ccccc3c2)c2ccccc2[n+]1Cc1ccc2ccccc2c1`: 101%; `NC(=O)CN1C(=O)c2ccccc2C1=O`: 100%; `O=C1C(=O)c2c(nc3ccc(C(F)(F)F)cn23)-c2ccccc21`: -67.4% (active).
Same read-out and setting: next, `COc1cccc(NC(=O)Nc2ccc(Nc3ncnc4[nH]c(C)c(C)c34)cc2)c1`: 94.1%; `NC(=O)c1ccc2nc3c(n2c1)C(=O)C(=O)c1ccccc1-3`: -63.4% (active); `O=C(O)c1cc(N=Nc2ccc(-c3ccc(N=Nc4c(S(=O)(=O)O)cc5ccc(Nc6ccccc6)cc5c4O)cc3)cc2)ccc1O`: 100%.
On to `C=C1C(=O)O[C@H]2[C@H]1CCC(/C=N/c1ncc(Br)cc1N)=C\CC[C@@]1(C)O[C@@H]21`, for which the growth was -45.3% (active).
Same read-out and setting: as for `Cc1nc2sc(C(=O)Nc3ccccc3Cl)c(N)c2cc1C(C)O` (stereo not drawn), the figure is 61.4%; as for `COc1ccc(/C=C/C(=O)c2ccc(NC(=O)CSc3nnc(-c4ccc(OC)c(OC)c4)n3-c3ccccc3)cc2)cc1`, 4.42% (active).
On the same count and under the same terms, as for `O=c1c2ccccc2n(CC(O)CN2CCCC2)c2c(Br)cccc12` (stereo not drawn), the figure is 103%.
On the same count and under the same terms, next, `O=C(CCCCCCCCC(=O)Nc1cccc(C2=NCCN2)c1)Nc1cccc(C2=NCCN2)c1`: 102%; `Cc1ccc(C(=O)/C(=C/c2ccc([N+](=O)[O-])cc2)S(=O)Cc2ccccc2)cc1` (stereo not drawn): -8.82% (active).
Turning to `COc1ccc(-c2nc(C#N)c(NCC(c3ccc(Cl)cc3)N3CCCCC3)o2)cc1` (stereo not drawn), the growth was 69.4%.
Take `O=C1CC(c2ccc(O)c(O)c2)Oc2cc(O)c([C@@H]3O[C@H](CO)[C@@H](O)[C@H](O)[C@H]3O)c(O)c21` (stereo partly drawn): the growth is 102%.
As for `CCCn1c2cc(OCc3cn(-c4ccc(Cl)cc4)nn3)ccc2c2ccnc(C)c21`, the growth is 67.6%.
On to `COc1ccccc1C(=O)/C=C/c1cc2cccc(OC)c2[nH]c1=O`, for which the growth is -12.5% (active).
In the case of `O=[N+]([O-])c1ccc(N=Nc2c(O)c(N=Nc3cc([N+](=O)[O-])cc([N+](=O)[O-])c3O)cc(N=Nc3cc(S(=O)(=O)O)cc4cc(S(=O)(=O)O)cc(O)c34)c2O)cc1`, the growth was 101%.
With `COc1cc(N=Nc2cc(S(=O)(=O)O)cc3cc(S(=O)(=O)O)cc(O)c23)c(C)cc1N=Nc1c(S(=O)(=O)O)cc2cc(Nc3ccccc3)ccc2c1O`, the growth is 110%.
On the same count and under the same terms, next, `C=C1C(=O)O[C@H]2[C@H]1CC/C(COC(=O)/C=C/c1cccnc1)=C\CC[C@@]1(C)O[C@@H]21`: 3.01% (active).

A further experiment has as its system HT29 colon. Described as above. Particulars: 10 µM unless noted.
In the case of `CCN(CC)CC#CCOC(=O)[C@]1(C)CCC[C@]2(C)[C@H]3C[C@H]4C(C(C)C)=C[C@]3(CC[C@H]21)[C@@H]1C(=O)CCC(=O)[C@@H]14`, the growth is 5.05% (active).
Still for that read-out and setting: next, `CN1CCN(CC#CCOC(=O)CNC(=O)[C@]23CCC(C)(C)C[C@H]2C2=CC[C@@H]4[C@@]5(C)CC[C@H](O)C(C)(C)[C@@H]5CC[C@@]4(C)[C@]2(C)CC3)CC1`: 75.5%.
Still for that read-out and setting: as for `Nc1cc(N)c(S(=O)(=O)O)cc1N=Nc1cc([N+](=O)[O-])ccc1O`, the figure is 102%.
Still for that read-out and setting: as for `COc1ccc2c(c1)Oc1nc(N)c(C#N)c(N)c1C2Sc1ccc(SC)cc1` (stereo not drawn), the figure is 17.2%; as for `CO[C@@]12C=C[C@@]34CCC(=O)N3c3ccccc3[C@@H](O1)C4C2`, 101%.
With `COc1cc(NC(=O)Nc2cnc(Nc3ccc(N4CCOCC4)cc3)nc2Oc2ccc(F)cc2)cc(OC)c1`, the growth is 86.9%.
On the same count and under the same terms, next, `C/C(=N/Nc1nc2ccccc2n1C)c1ccccn1`: 14.7%.
The same measure, in the same setting: next, `Cc1cccc(C)c1NC(=O)CN(CC(C)C)CC(O)COc1ccccc1` (stereo not drawn): 85.5%; `COC(=O)c1ccc2c(c1)NC(=O)[C@@H]1CCCN21`: 98.5%; `O=C1c2ccccc2C(=O)c2c1oc1c2c(=O)[nH]c2ccc(Cl)cc21`: 66.4%.
On the same count and under the same terms, next, `COc1cc(NC(=O)Nc2cnc(Nc3ccc(N4CCOCC4)cc3)nc2Oc2ccc(C(F)(F)F)cc2)cc(OC)c1`: 95.5%; `COc1ccc(C(=O)c2cc(F)c(F)c(OC)c2F)cc1OC(=O)CCl`: 94.8%; `Nc1c(C(=O)Nc2cccc3ccccc23)sc2nc3c(cc12)CCCCC3`: 19.1%.
Take `O=c1[nH]c2ccccc2cc1-c1nc2ccncc2[nH]1`: the growth was 84.5%.
As to `C=C1C(=O)O[C@H]2[C@H]1CC/C(COC(=O)NCc1nc3ccccc3[nH]1)=C\CC[C@@]1(C)O[C@@H]21`, the growth was 63.8%.
Still for that read-out and setting: next, `Cc1cccc(C)c1NCc1nnc(-c2ccco2)o1`: 93.9%; `Nc1c(C(=O)Nc2ccccn2)sc2nc3c(cc12)CCCC3`: 21.7%; `Cc1c(Cl)cccc1NC(=O)c1sc2nc3c(cc2c1N)CCCCC3`: 9.15% (active).
On the same count and under the same terms, as for `CCSc1nc(Cl)c(C#N)c(-c2ccc(F)cc2)n1`, the figure is 92.6%.
As for `CCc1n(Cc2ccc3ccccc3c2)c2ccccc2[n+]1Cc1ccc2ccccc2c1`, the growth was 25.3%.
The same measure, in the same setting: next, `NC(=O)CN1C(=O)c2ccccc2C1=O`: 102%.
As to `O=C1C(=O)c2c(nc3ccc(C(F)(F)F)cn23)-c2ccccc21`, the growth is -9.93% (active).
The same measure, in the same setting: as for `COc1cccc(NC(=O)Nc2ccc(Nc3ncnc4[nH]c(C)c(C)c34)cc2)c1`, the figure is 95.5%; as for `NC(=O)c1ccc2nc3c(n2c1)C(=O)C(=O)c1ccccc1-3`, -7.62% (active).
The same measure, in the same setting: as for `O=C(O)c1cc(N=Nc2ccc(-c3ccc(N=Nc4c(S(=O)(=O)O)cc5ccc(Nc6ccccc6)cc5c4O)cc3)cc2)ccc1O`, the figure is 99.9%.
Same read-out and setting: as for `C=C1C(=O)O[C@H]2[C@H]1CCC(/C=N/c1ncc(Br)cc1N)=C\CC[C@@]1(C)O[C@@H]21`, the figure is -18.6% (active).
With `Cc1nc2sc(C(=O)Nc3ccccc3Cl)c(N)c2cc1C(C)O` (stereo not drawn), the growth was 34.3%.
Same read-out and setting: next, `COc1ccc(/C=C/C(=O)c2ccc(NC(=O)CSc3nnc(-c4ccc(OC)c(OC)c4)n3-c3ccccc3)cc2)cc1`: 43.7%; `O=c1c2ccccc2n(CC(O)CN2CCCC2)c2c(Br)cccc12` (stereo not drawn): 103%; `O=C(CCCCCCCCC(=O)Nc1cccc(C2=NCCN2)c1)Nc1cccc(C2=NCCN2)c1`: 82.3%.
Consider `Cc1ccc(C(=O)/C(=C/c2ccc([N+](=O)[O-])cc2)S(=O)Cc2ccccc2)cc1` (stereo not drawn), for which the growth is -21% (active).
On the same count and under the same terms, as for `COc1ccc(-c2nc(C#N)c(NCC(c3ccc(Cl)cc3)N3CCCCC3)o2)cc1` (stereo not drawn), the figure is 85.6%.
Regarding `O=C1CC(c2ccc(O)c(O)c2)Oc2cc(O)c([C@@H]3O[C@H](CO)[C@@H](O)[C@H](O)[C@H]3O)c(O)c21` (stereo partly drawn), the growth was 103%.
On the same count and under the same terms, next, `CCCn1c2cc(OCc3cn(-c4ccc(Cl)cc4)nn3)ccc2c2ccnc(C)c21`: 30.7%; `COc1ccccc1C(=O)/C=C/c1cc2cccc(OC)c2[nH]c1=O`: -39.1% (active); `O=[N+]([O-])c1ccc(N=Nc2c(O)c(N=Nc3cc([N+](=O)[O-])cc([N+](=O)[O-])c3O)cc(N=Nc3cc(S(=O)(=O)O)cc4cc(S(=O)(=O)O)cc(O)c34)c2O)cc1`: 99.1%.
Still for that read-out and setting: as for `COc1cc(N=Nc2cc(S(=O)(=O)O)cc3cc(S(=O)(=O)O)cc(O)c23)c(C)cc1N=Nc1c(S(=O)(=O)O)cc2cc(Nc3ccccc3)ccc2c1O`, the figure is 105%.
For `C=C1C(=O)O[C@H]2[C@H]1CC/C(COC(=O)/C=C/c1cccnc1)=C\CC[C@@]1(C)O[C@@H]21`, the growth was 11.1%.
